A short description of test [1]: Nuclear factor erythroid 2-related factor 2/antioxidant responsive element (Nrf2/ARE) small molecule agonists: qHTS cell viability counter screen in human keratinocytes (AID 1919968; active = well fitted curve in the direction sought with a large enough effect in the repeat runs; an effect the other way counts as inactive or inconclusive; note: nearly all actives have a fitted effect of over 55% in size; note: potency is the fitted concentration of half-maximal effect). In outline: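 Fluorescence read-out from CellTiter-Fluor after 1 h at 37 C. Wells held HaCaT-derived ARE-luciferase reporter cells (1,500/well) treated 23 h with DMSO-dissolved compounds. Run in the same wells as the luciferase agonist read.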

Test [2] addresses Gonadotropin-releasing hormone receptor (Homo sapiens) (UniProt P30968). Put plainly: Human gonadotropin-releasing hormone receptor (GnRHR) small molecule agonists, calcium flux assay in GnRHR-HEK293 cells (AID 1920063). Note: nearly all actives have a fitted effect of over 35% in size. The procedure, abridged: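 Calcium-dye fluorescence, Ex/Em=480/540, recorded every 1 sec over 3 min after compound addition to GnRHR-HEK293 cells. Cells had been seeded 18 hours earlier and dye-loaded for 1 hour at 37 C. Fifteen concentrations, triplicates.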
(A change in cytosolic calcium serves as a functional read-out for many receptors and channels.)

Test [3] has as its target KiSS-1 receptor (Homo sapiens) (UniProt Q969F8). Put plainly: Human kisspeptin (KISS1R) small molecule agonists, calcium flux assay in KISS1R-HEK293 cells (AID 1920064; active = well fitted curve in the direction sought with a large enough effect in the repeat runs; an effect the other way counts as inactive or inconclusive). In outline:
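Calcium flux read-out: kinetic fluorescence at Ex/Em=480/540, 1 s intervals over 3 min, after pin-tool compound addition to dye-loaded KISS1R-HEK293 cells. Fifteen concentrations, triplicates.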

Test [4] can be described thus: G protein-coupled receptor (GPCR) small molecule agonists, calcium flux assay: HEK293 wild type cell line counter screen (AID 1920065). In outline: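 Agonist mode; 18 h seeding at 37 C, 1 h dye load at 37 C; compounds pinned from DMSO, ATP as positive control; kinetic fluorescence 480/540 nm, 3 min, 1 s reads; 15 concentrations, triplicate.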
A short description of test [5]: p53 small molecule agonists, cell-based qHTS assay with human liver microsomes: qHTS cell viability counter screen (AID 1963579). Note: nearly all actives have a fitted effect of over 45% in size. Note: potency is the fitted concentration of half-maximal effect. The procedure, abridged:
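Metabolically activated exposure: compounds, human liver microsomes and NADPH (0.5 mg/mL final apiece) were added to p53RE-bla cells seeded 5 h earlier, left 16 h at 37 C, and then assessed for viability by CellTiter-Glo luminescence.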

A short description of test [6]: p53 small molecule agonists, cell-based qHTS assay with rat liver microsomes: qHTS cell viability counter screen (AID 1963580). Note: nearly all actives have a fitted effect of over 45% in size. The procedure, abridged:
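After the beta-lactamase ratio was read, CellTiter-Glo was added to the same wells and luminescence measured at 30 min; cells had been treated 16 h at 37 C with compounds, rat liver microsomes and NADPH (0.5 mg/mL final each).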
(In general: In qHTS, concentration-response curves come from the screen itself.)

A short description of test [7]: p53 small molecule agonists, cell-based qHTS assay: qHTS cell viability counter screen (AID 1963581). Note: nearly all actives have a fitted effect of over 45% in size. The procedure, abridged: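 Cytotoxicity read-out: ATP-based luminescence (CellTiter-Glo, 30 min RT) measured in the same wells as the p53 reporter assay, HCT-116 p53RE-bla cells, 16 h compound exposure at 37 C.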
Test [8] deals with 5-hydroxytryptamine receptor 2A (Homo sapiens) (UniProt P28223). Put plainly: 5-hydroxytryptamine receptor 2A (HTR2A) small molecule antagonists, cell-based qHTS assay (AID 1963586). Note: nearly all actives have a fitted effect of over 45% in size. Note: potency is the fitted concentration of half-maximal effect. The procedure, abridged:
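CHO cells stably expressing human HTR2A were plated for 18 h at 37 C, then loaded with calcium dye for 1 h. Compounds were preincubated 5 min at room temperature before DOI (4 nM solution) was added. Kinetic fluorescence was read for 3 min.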

Test [9] has the same target. As to the kind of experiment: 5-hydroxytryptamine receptor 2A (HTR2A) small molecule agonists, cell-based qHTS assay (AID 1963587). Note: nearly all actives have a fitted effect of over 30% in size. In outline:
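CHO cells stably expressing human HTR2A, plated 18 h, loaded with calcium dye 1 h at 37 C. Agonist mode: compounds added and intracellular calcium fluorescence recorded kinetically for 2 min at 1 sec intervals.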

For test [10], the target named is Muscarinic acetylcholine receptor M1 (Homo sapiens) (UniProt P11229). As to the kind of experiment: Cholinergic receptor muscarinic 1 (CHRM1) small molecule antagonists, cell-based qHTS assay (AID 1963588). Note: nearly all actives have a fitted effect of over 40% in size. In outline: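 Compounds were tested at 15 concentrations in three independent runs. Dye-loaded CHRM1-CHO cells were exposed 5 min at room temperature before stimulation by acetylcholine added at 50nM. Intracellular calcium was read kinetically on FDSS for 3 min.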

Test [11] shares this target. As to the kind of experiment: Cholinergic receptor muscarinic 1 (CHRM1) small molecule agonists, cell-based qHTS assay (AID 1963589). Note: nearly all actives have a fitted effect of over 35% in size. The procedure, abridged:
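Calcium flux read-out: kinetic fluorescence at 1 sec intervals after pin-tool compound addition to dye-loaded CHRM1-CHO cells (human M1). Agonist mode; 15 concentrations tested in triplicate independent runs.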

Test [12] can be described thus: cAMP Responsive Elements (CRE) small molecule agonists, cell-based qHTS assay (AID 1963590). In outline: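 Beta-lactamase reporter readout: LiveBLAzer B/G FRET substrate, 2 h at room temperature, added after 3 h compound treatment of CRE-bla HEK 293T cells at 37 C/5% CO2.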
Test [13] can be described thus: cAMP Responsive Elements (CRE) small molecule antagonists, cell-based qHTS assay (AID 1963591; active = well fitted inhibition curve with a large enough effect in the signal ratio in the repeat runs, not every such curve was filed as active; the % refers to the signal ratio). In outline:
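HEK293T CRE-bla; 18 h preincubation; compound pin-transfer; NKH477 0.25 uM final, 3 h, 37 C; LiveBLAzer FRET substrate 2 h RT.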

Test [14] concerns the target Beta-2 adrenergic receptor (Homo sapiens) (UniProt P07550). As to the kind of experiment: Adrenergic beta2 receptor (ADRB2) small molecule antagonists, cell-based qHTS assay (AID 1963592). Note: series mostly up to about 92 µM; nearly all actives have a fitted effect of over 50% in size. In outline:
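Assay format: CHO-ADRB2 cells, 18-20hr seeding at 37C/5% CO2, then compound plus 1nM isoproterenol agonist mix for 0.5hr RT. Homogeneous time-resolved fluorescence cAMP detection after 1hr, expressed as 665/615 nm ratio.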

Test [15] has the same target. Put plainly: Adrenergic beta2 receptor (ADRB2) small molecule agonists, cell-based qHTS assay (AID 1963593).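 Note: CHO cells stably overexpressing human ADRB2.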 In outline:
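CHO cells stably over-expressing ADRB2 were plated overnight at 37C, then dosed with compounds plus a stimulation mix containing 100uM IBMX and 25uM Ro-20-1724 for 0.5hr at room temperature. cAMP was measured by HTRF competition, 1hr.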

Test [16] has as its target D(2) dopamine receptor (Homo sapiens) (UniProt P14416). Put plainly: Dopamine D2 receptor (DRD2) small molecule agonists, cell-based qHTS assay (AID 1963594). Note: nearly all actives have a fitted effect of over 35% in size. The procedure, abridged:
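HEK293 cells stably expressing human DRD2, pre-treated with PDE inhibitor Ro20-1724 (0.1 mM final) and compound 10 min at room temperature, then stimulated with NKH477 (200nM […]) for 30 min. cAMP read by HTRF (665/620 nm).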

Test [17] has the same target. As to the kind of experiment: Dopamine D2 receptor (DRD2) small molecule antagonists, cell-based qHTS assay (AID 1963595; active = well fitted inhibition curve with a large enough effect in the signal ratio in the repeat runs, with a control signal flat; the % refers to the signal ratio). The procedure, abridged:
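Antagonist mode in DRD2-HEK293 cells: after compound addition with 0.1 mM Ro20-1724, cells received quinpirole (12 nM) and NKH477 (200 nM) for 30 min at room temperature; HTRF cAMP read after 1 h detection.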

A short description of test [18]: p53 small molecule agonists, cell-based qHTS assay (AID 1963582; active = well fitted activation curve with a large enough effect in the signal ratio in the repeat runs, not every such curve was filed as active; the % refers to the signal ratio). The procedure, abridged: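 Fluorescence intensity read-out of a beta-lactamase reporter under a p53 response element. Cells were exposed to DMSO-dissolved compounds for 16 h at 37 C, then developed with FRET substrate for 2 h at RT.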
Test [19] in a line: p53 small molecule agonists, cell-based qHTS assay with human liver microsomes (AID 1963577).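 Note: p53 response element beta-lactamase reporter cells with liver microsomes plus NADPH.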 In outline:
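In this qHTS, p53 response-element beta-lactamase cells receive test compound together with a microsome/NADPH activating system (0.5 mg/mL final each) and are incubated 16 h at 37 C before LiveBLAzer fluorescence detection.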

Here are results for nine compounds from PubChem BioAssay (Tox21).

Values without a mark were called inactive. Records with an inconclusive call do not appear. Active and inactive are the calls of the source. Unless noted, calls come from the whole dose curve.
% is set by controls: 0 for no effect and ±100 for the full control effect.

Sequence of Muscarinic acetylcholine receptor M1 (Homo sapiens) (P11229 whole entry, looked up): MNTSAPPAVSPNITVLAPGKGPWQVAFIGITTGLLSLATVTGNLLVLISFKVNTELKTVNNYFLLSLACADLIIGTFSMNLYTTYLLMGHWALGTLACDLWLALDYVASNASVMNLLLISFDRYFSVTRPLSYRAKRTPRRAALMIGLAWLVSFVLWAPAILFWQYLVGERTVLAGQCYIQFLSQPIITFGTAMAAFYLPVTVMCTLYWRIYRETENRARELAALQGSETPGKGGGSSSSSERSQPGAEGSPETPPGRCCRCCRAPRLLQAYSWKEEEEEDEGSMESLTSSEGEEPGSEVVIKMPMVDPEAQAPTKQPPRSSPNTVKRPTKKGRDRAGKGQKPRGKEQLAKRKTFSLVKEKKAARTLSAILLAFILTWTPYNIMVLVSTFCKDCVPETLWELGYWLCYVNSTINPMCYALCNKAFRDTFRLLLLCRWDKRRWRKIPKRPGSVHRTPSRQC
Sequence of Beta-2 adrenergic receptor (Homo sapiens) (P07550 whole entry, looked up): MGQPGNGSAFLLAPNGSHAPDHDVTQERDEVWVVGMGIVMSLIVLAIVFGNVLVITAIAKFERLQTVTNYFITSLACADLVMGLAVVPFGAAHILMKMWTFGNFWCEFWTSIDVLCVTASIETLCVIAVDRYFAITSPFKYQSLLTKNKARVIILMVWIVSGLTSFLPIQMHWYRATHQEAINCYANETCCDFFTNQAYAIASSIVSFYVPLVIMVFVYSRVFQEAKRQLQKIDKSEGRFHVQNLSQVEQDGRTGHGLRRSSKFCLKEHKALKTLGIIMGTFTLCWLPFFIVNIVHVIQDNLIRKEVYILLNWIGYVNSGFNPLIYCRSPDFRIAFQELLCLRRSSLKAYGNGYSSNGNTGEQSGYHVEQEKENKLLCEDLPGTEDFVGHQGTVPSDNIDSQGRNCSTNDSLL
Sequence of D(2) dopamine receptor (Homo sapiens) (P14416 whole entry, looked up): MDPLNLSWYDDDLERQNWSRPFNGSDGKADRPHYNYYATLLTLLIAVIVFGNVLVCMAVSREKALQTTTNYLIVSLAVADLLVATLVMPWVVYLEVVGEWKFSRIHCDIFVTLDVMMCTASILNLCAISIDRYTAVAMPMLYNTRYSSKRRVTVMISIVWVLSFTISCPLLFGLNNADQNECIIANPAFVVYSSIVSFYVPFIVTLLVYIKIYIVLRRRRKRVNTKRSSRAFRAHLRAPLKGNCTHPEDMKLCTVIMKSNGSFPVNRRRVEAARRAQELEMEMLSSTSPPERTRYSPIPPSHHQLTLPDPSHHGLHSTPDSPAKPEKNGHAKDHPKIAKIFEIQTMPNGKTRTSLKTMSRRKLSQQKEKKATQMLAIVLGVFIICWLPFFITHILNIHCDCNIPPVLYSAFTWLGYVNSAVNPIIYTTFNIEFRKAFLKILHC
Sequence of 5-hydroxytryptamine receptor 2A (Homo sapiens) (P28223 whole entry, looked up): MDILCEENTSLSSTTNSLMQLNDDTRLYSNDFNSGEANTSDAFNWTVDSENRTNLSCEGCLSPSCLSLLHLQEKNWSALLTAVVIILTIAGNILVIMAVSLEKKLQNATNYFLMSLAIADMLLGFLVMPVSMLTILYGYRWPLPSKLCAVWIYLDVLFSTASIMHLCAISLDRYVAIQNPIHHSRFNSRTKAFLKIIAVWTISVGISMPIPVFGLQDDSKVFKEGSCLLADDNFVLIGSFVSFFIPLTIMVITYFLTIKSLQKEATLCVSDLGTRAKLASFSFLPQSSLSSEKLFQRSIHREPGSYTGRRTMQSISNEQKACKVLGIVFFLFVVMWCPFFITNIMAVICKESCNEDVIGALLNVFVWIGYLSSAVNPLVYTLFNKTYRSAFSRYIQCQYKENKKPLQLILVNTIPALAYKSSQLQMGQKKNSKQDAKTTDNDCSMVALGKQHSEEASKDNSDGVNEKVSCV
Sequence of KiSS-1 receptor (Homo sapiens) (Q969F8 whole entry, looked up): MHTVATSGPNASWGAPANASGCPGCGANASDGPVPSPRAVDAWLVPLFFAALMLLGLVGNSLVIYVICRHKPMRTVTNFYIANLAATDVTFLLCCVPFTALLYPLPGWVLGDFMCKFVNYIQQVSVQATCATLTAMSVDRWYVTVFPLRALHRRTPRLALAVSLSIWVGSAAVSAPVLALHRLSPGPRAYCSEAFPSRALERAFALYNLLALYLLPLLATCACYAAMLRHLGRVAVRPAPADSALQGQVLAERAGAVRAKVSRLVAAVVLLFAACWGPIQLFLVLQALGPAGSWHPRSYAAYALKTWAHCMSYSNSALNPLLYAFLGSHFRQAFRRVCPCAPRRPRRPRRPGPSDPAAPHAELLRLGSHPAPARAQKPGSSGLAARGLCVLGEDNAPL
Sequence of Gonadotropin-releasing hormone receptor (Homo sapiens) (P30968 whole entry, looked up): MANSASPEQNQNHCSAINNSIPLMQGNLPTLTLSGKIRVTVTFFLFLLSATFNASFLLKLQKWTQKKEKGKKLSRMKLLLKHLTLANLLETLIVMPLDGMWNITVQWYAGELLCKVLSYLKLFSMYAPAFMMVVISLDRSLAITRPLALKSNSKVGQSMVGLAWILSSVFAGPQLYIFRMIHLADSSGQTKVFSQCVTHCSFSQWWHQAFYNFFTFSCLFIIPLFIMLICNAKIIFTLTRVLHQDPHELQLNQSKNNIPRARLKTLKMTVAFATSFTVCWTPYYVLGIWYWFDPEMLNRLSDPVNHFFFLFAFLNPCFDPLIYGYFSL

Regarding `C1=CCC=C1`, the Potency result in test [1], in test [2], in test [3], in [4], in test [5] and in test [6] was “inactive” in each case. Also, the Potency result in [7], in test [8], in test [9], in test [10], in test [11] and in [12] was “inactive” each time. The Potency entry in [13], in test [14], in test [15], in test [16] and in [17] was “inactive” in each case.

For the compound `CCOC(=O)C(SP(=S)(OC)OC)c1ccccc1` (stereo not drawn), the Potency result in test [1], in test [2], in test [3], in [4], in [5] and in test [6] was “inactive” in each case. The Potency entry in test [18], in test [8], in [9], in test [10], in test [11] and in test [12] was “inactive” throughout. The Potency result in [13], in test [14], in [16] and in test [17] was “inactive” throughout.

Regarding `O.O.O.O.O.O.O=S(=O)([O-])[O-].[Ni+2]`, the Potency entry in test [1], in test [2], in test [3], in test [4], in [5] and in test [7] was “inactive” in each case. Also, the Potency entry in test [8], in test [9], in [10], in [11], in [12] and in [13] was “inactive” throughout. For the same compound, the Potency entry in test [14], in test [16] and in test [17] was “inactive” each time.

Regarding `O=[N+]([O-])[O-].[Tl+]`, the Potency entry in test [1], in test [2], in test [3], in [4], in [5] and in test [6] was “inactive” throughout. Moreover, the Potency entry in test [7], in [8], in [9], in [10], in test [11] and in test [12] was “inactive” in each case. Also, the Potency result in test [13] and in test [17] was “inactive” throughout.

For the compound `Oc1c(I)cc(I)cc1I`, the Potency in [1] is 30.6 µM (active); in test [8], 42.1 µM (active). In addition, the Potency entry in [2], in [3], in test [19], in test [5], in test [11] and in test [13] was “inactive” in each case. In addition, the Potency entry in test [14] and in test [16] was “inactive” each time.

With `COP(=S)(OC)Oc1cc(Cl)c(Br)cc1Cl`, the Potency entry in test [1], in test [2], in [3], in [4], in test [6] and in test [7] was “inactive” in each case. Also, the Potency entry in test [8], in test [9], in test [10], in [11], in [13] and in test [14] was “inactive” in each case. Also, the Potency entry in test [15], in test [16] and in test [17] was “inactive” each time. Moreover, the Potency in [5] is 45.8 µM (active).

Consider `CN(C)C(=S)[S-].CN(C)C(=S)[S-].[Cu+2]`, for which, in test [1], the Potency is 0.297 µM (active). Further, the activity change in [2] was 5.57% [at 11.8 µM, hits give high values]. Also, the activation in test [3] is 0.935% [at 15.8 µM]; in [4], 0.103% [at 11.8 µM]; in [9], 16.6% [at 15.9 µM]; in test [11], 0.767% [at 15.8 µM]; in test [16], 0.949% [at 19 µM]. The activity change, negative = cytotoxicity in [5] was -25.4% [at 13.5 µM]. The activity, negative = inhibition in test [8] was 13.6% [at 12.7 µM]; in test [10] it was -2.33% [at 12.6 µM]. Besides, the activity change, negative = inhibition in test [13] was -106% [at 18.9 µM]; in test [14] it was 0.898% [at 19 µM]; in [17], 2.62% [at 18.9 µM].

As for `CCCSP(=S)(OCC)Oc1ccc(SC)cc1` (stereo not drawn), the Potency result in [1], in test [2], in test [3], in test [4], in test [6] and in test [7] was “inactive” throughout. The Potency entry in test [18], in test [8], in [9], in test [10], in test [11] and in test [12] was “inactive” throughout. Also, the Potency entry in [13], in [14], in test [15], in test [16] and in [17] was “inactive” in each case.

Take `CCOP(=O)(Sc1ccccc1)Sc1ccccc1`: the Potency result in test [1], in [2], in test [3], in [4], in test [5] and in test [6] was “inactive” throughout. The Potency entry in test [9], in test [10], in [11], in [12], in [13] and in [14] was “inactive” each time. Moreover, the Potency result in test [15], in test [16] and in test [17] was “inactive” throughout.
